Assay results from PubChem BioAssay (EPA / NIEHS).
Results filed as inconclusive are left out. Active and inactive are the calls of the source. The calls were made as follows, unless noted: active = hit-call score of the fitted dose curve at least 0.9, where 1 is the maximum; inconclusive = response in the unintended direction; inactive = score below 0.9.

What was measured:
[1] = Tanguay_ZF_120hpf_TRUN_legacy: (Legacy) Oregon State University Tanguay Lab 120 Hour Post-fertilization zebrafish Assay for Truncated Body (AID 2283655)
Summary of the method: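 Single dechorionated zebrafish embryos received test chemical from 6 hpf in 0.64% DMSO, kept at 28C. At 120 hpf, brightfield inspection noted any truncated body.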

[2] = Tanguay_ZF_120hpf_NC_legacy: (Legacy) Oregon State University Tanguay Lab 120 Hour Post-fertilization zebrafish Assay for Notochord and Tail Malformation (AID 2283656)
Summary of the method: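 Binary notochord-distortion calls, made by brightfield inspection, form the read-out; activity is fitted in the positive direction against DMSO. Exposure ran statically from 6 to 120 hpf at 28C with 0.64% DMSO.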

[3] = read-out: Broad substrate specificity ATP-binding cassette transporter ABCG2 (Homo sapiens) (UniProt Q9UNQ0); test: CLD_ABCG2_6hr: CellzDirect (CLD) Gene Expression Assay for ABC Transporter (ABCG2) at 6 hours (AID 2283660)
Summary of the method: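 ABCG2 mRNA induction measured by qNPA chemiluminescence in human primary hepatocyte cultures, 6 h post-dose. Chemicals tested at several concentrations against a 0.2% DMSO vehicle; positive-direction fit relative to DMSO.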

[4] = tested on: Thyroperoxidase (TPO), gene 54314; test: CCTE_Simmons_AUR_rTPO: CCTE's Amplex UltraRed Assay for Thyroperoxidase (TPO) Inhibition, Simmons Lab (AID 2283662);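 also: potency for loss of signal meaning inhibition of peroxidase activity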
Summary of the method: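 Cell-free peroxidase activity assay using rat thyroid gland microsomes with excess H2O2 (300 uM) and 25 uM Amplex UltraRed. Compounds tested from 5 nM to 87.5 uM; fluorescence measured after 30 min at 37C, analysed relative to DMSO baseline.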

[5] = read-out: xenobiotic metabolism (CYP1A2), CYP1A2 (gene 1544); test: CLD_CYP1A2_6hr: CellzDirect (CLD) Gene Expression Assay for xenobiotic metabolism (CYP1A2) at 6 hours (AID 2283663);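 as to AC50: potency is for induction meaning a rise in mRNA above DMSO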
Summary of the method: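 mRNA levels quantified by quantitative nuclease protection assay with chemiluminescence, 6 h after dosing human primary hepatocyte cultures (two donors) across several concentrations, vehicle 0.2% DMSO. Induction fitted upward versus DMSO; phase-contrast cytotoxicity annotated.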

[6] = read-out: xenobiotic metabolism (CYP2C9), CYP2C9 (gene 1559); test: CLD_CYP2C9_6hr: CellzDirect (CLD) Gene Expression Assay for xenobiotic metabolism (CYP2C9) at 6 hours (AID 2283664)
Summary of the method: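 Readout is qNPA chemiluminescence of CYP2C9 mRNA, taken 6 h after dosing of cultured human liver primary cells at several concentrations. Activity is the increase over 0.2% DMSO baseline. Morphology-based cytotoxicity flagged yes/no.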

[7] = read-out: alkyl and aryl transferase (GSTA2), GSTA2 (gene 2939); test: CLD_GSTA2_6hr: CellzDirect (CLD) Gene Expression Assay for alkyl and aryl transferase (GSTA2) at 6 hours (AID 2283666)
Summary of the method: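 GSTA2 transcript induction at 6 h, quantified by nuclease protection (qNPA) with chemiluminescent detection, in human liver primary hepatocytes exposed to several compound concentrations with 0.2% DMSO as baseline; phase-contrast morphology annotated apparent cytotoxicity.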

[8] = Tanguay_ZF_120hpf_TR_legacy: (Legacy) Oregon State University Tanguay Lab 120 Hour Post-fertilization zebrafish Assay for Touch Response (AID 2283667)
Summary of the method: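 Readout is presence or absence of touch response in 120 hpf zebrafish larvae, assessed by brightfield observation after continuous static exposure at 28C. Final vehicle was 0.64% (vol/vol) DMSO.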

[9] = read-out: sulfotransferase (SULT2A), SULT2A1 (gene 6822); test: CLD_SULT2A_6hr: CellzDirect (CLD) Gene Expression Assay for sulfotransferase (SULT2A) at 6 hours (AID 2283669);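 also: hits raise transcript level above the DMSO vehicle baseline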
Summary of the method: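 Measured 6 h after dosing, SULT2A1 mRNA in human hepatocyte lysates was quantified by S1 nuclease protection with chemiluminescent detection. Increases fitted against 0.2% DMSO vehicle baseline; phase-contrast cytotoxicity recorded yes/no.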

[10] = read-out: xenobiotic metabolism (CYP1A1), CYP1A1 (gene 1543); test: CLD_CYP1A1_24hr: CellzDirect (CLD) Gene Expression Assay for xenobiotic metabolism (CYP1A1) at 24 hours (AID 2283673);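 also: CYP1A1 mRNA level by quantitative nuclease protection with chemiluminescence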
Summary of the method: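 Transcript levels were read at 24 h by qNPA chemiluminescence in human liver primary cells. Cells got daily fresh dosing at multiple concentrations (vehicle 0.2% DMSO). Induction fitted upward against DMSO; phase-contrast cytotoxicity annotated.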

[11] = read-out: ABC Transporter (ABCB1), ABCB1 (gene 5243); test: CLD_ABCB1_6hr: CellzDirect (CLD) Gene Expression Assay for ABC Transporter (ABCB1) at 6 hours (AID 2283659);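 also: hits raise ABCB1 transcript above the DMSO vehicle baseline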
Summary of the method: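 ABCB1 transcript measured by quantitative nuclease protection assay, chemiluminescent read-out, 6 h after dosing human hepatocyte cultures (0.2% DMSO vehicle, daily redosing). Activity fitted as increase over DMSO baseline; cytotoxicity flagged by phase-contrast morphology.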

[12] = read-out: glucuronosyltransferase (UGT1A1), UGT1A1 (gene 54658); test: CLD_UGT1A1_6hr: CellzDirect (CLD) Gene Expression Assay for glucuronosyltransferase (UGT1A1) at 6 hours (AID 2283672)
Summary of the method: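 UGT1A1 mRNA induction, read by quantitative nuclease protection assay, 6 h after dosing primary human hepatocytes (two donors, 0.2% DMSO vehicle). Gain of signal fitted relative to vehicle.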

[13] = read-out: Cytochrome P450 2B6 (Homo sapiens) (UniProt P20813); test: CLD_CYP2B6_6hr: CellzDirect (CLD) Gene Expression Assay for xenobiotic metabolism (CYP2B6) at 6 hours (AID 2283677);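 also: actives raise CYP2B6 transcript above DMSO baseline so AC50 marks an inducer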
Summary of the method: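 CYP2B6 transcript levels, read by chemiluminescent qNPA, were fitted for increase versus DMSO baseline; cultured human liver hepatocytes from two donor preparations were harvested 6 h after exposure to test chemicals at multiple concentrations.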

[14] = read-out: ABC Transporter (ABCB11), ABCB11 (gene 8647); test: CLD_ABCB11_24hr: CellzDirect (CLD) Gene Expression Assay for ABC Transporter (ABCB11) at 24 hours (AID 2283674; active = hit-call score of the fitted dose curve at least 0.9, where 1 is the maximum; inactive = score below 0.9)
Summary of the method: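 ABCB11 transcript was quantified by qNPA chemiluminescence in cultured human liver hepatocytes 24 hours after dosing. Fresh dosing solutions were applied on consecutive days, against a 0.2% DMSO vehicle. Cytotoxicity was noted by phase-contrast morphology.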

[15] = read-out: ABC Transporter (ABCB11), ABCB11 (gene 8647); test: CLD_ABCB11_6hr: CellzDirect (CLD) Gene Expression Assay for ABC Transporter (ABCB11) at 6 hours (AID 2283675);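 also: hits raise ABCB11 mRNA level so AC50 marks induction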
Summary of the method: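 Read-out was ABCB11 mRNA gain of signal by quantitative nuclease protection assay, relative to 0.2% DMSO vehicle, 6 h post-dose. Cells were primary human hepatocytes from two donors, treated across multiple concentrations; phase-contrast cytotoxicity noted yes/no.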

[16] = CLD_ACTIN_24hr: CellzDirect (CLD) Gene Expression Assay for Baseline Control (Actin) at 24 hours (AID 2283670)
Summary of the method: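 This 24 h qNPA (S1 nuclease protection, chemiluminescence) actin transcript readout in cultured human liver primary cells serves as baseline control. Signal is fitted upward relative to 0.2% DMSO; chemicals tested at multiple concentrations across two donor preparations.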

[17] = CLD_ACTIN_6hr: CellzDirect (CLD) Gene Expression Assay for Baseline Control (Actin) at 6 hours (AID 2283676);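 also: active means increased actin mRNA relative to DMSO vehicle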
Summary of the method: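 Baseline actin transcript level measured by qNPA (S1 nuclease protection, chemiluminescence) in human hepatocyte cultures 6 h after chemical exposure; 0.2% DMSO vehicle as reference, cytotoxicity noted from morphology.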

[18] = read-out: Cytochrome P450 2C19 (Homo sapiens) (UniProt P33261); test: CLD_CYP2C19_6hr: CellzDirect (CLD) Gene Expression Assay for xenobiotic metabolism (CYP2C19) at 6 hours (AID 2283678)
Summary of the method: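 CYP2C19 transcript induction was quantified by quantitative nuclease protection assay with chemiluminescent read-out, 6 h after dosing. Cells were primary human hepatocytes from two donor preparations, given fresh dosing solutions daily in 0.2% DMSO vehicle. Activity was relative to DMSO.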

Sequence of Broad substrate specificity ATP-binding cassette transporter ABCG2 (Homo sapiens) (Q9UNQ0 whole entry, looked up): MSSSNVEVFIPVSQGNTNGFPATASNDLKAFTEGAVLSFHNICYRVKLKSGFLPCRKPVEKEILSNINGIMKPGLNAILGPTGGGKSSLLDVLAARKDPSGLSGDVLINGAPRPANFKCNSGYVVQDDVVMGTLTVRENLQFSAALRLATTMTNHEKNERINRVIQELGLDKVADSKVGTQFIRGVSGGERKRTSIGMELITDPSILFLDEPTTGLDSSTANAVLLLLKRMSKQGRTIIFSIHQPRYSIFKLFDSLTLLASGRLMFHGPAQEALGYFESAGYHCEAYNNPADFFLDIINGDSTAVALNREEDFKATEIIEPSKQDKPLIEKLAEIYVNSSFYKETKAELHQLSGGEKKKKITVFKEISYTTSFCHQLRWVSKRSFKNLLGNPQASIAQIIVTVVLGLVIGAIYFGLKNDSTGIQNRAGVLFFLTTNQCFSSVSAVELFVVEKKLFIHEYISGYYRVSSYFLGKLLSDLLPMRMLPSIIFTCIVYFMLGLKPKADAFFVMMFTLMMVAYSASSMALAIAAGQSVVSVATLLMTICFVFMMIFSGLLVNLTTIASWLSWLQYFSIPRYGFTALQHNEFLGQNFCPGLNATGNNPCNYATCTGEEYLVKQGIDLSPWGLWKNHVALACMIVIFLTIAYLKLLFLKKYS
Sequence of Cytochrome P450 2C19 (Homo sapiens) (P33261 whole entry, looked up): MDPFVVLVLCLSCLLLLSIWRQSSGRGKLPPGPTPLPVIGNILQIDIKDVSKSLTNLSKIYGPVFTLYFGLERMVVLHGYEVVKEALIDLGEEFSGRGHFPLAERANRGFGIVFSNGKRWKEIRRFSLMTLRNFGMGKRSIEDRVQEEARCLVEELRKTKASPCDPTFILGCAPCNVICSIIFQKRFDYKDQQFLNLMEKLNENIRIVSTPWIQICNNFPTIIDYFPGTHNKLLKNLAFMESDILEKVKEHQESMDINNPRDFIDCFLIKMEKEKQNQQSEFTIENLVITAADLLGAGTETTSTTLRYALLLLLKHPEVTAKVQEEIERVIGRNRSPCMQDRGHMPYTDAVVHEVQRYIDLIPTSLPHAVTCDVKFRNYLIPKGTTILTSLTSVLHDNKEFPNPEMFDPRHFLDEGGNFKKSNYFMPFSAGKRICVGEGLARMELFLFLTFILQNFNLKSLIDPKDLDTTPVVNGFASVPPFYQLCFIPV

Compound: COP(=O)(OC)SCn1c(=O)oc2cc(Cl)cnc21
- outcome [1]: inactive
- outcome [2]: inactive
- outcome [3]: inactive
- AC50 [4]: 7.84 µM (active)
- outcome [5]: inactive
- outcome [6]: inactive
- outcome [7]: inactive
- outcome [8]: inactive
- outcome [9]: inactive
- outcome [10]: inactive

Compound: CCOP(=S)(OCC)Oc1ccc([N+](=O)[O-])cc1
- outcome [1]: inactive
- outcome [2]: inactive
- outcome [11]: inactive
- AC50 [4]: 15.5 µM (active)
- AC50 [5]: 2.19 µM (active)
- outcome [7]: inactive
- outcome [12]: inactive
- AC50 [10]: 5.99 µM (active)
- AC50 [13]: 2.58 µM (active)

Compound: C=C(C)[C@H]1Cc2c(ccc3c2O[C@@H]2COc4cc(OC)c(OC)cc4[C@@H]2C3=O)O1
- outcome [1]: inactive
- outcome [2]: inactive
- AC50 [4]: 26.5 µM (active)
- outcome [6]: inactive
- outcome [7]: inactive
- outcome [8]: inactive
- outcome [12]: inactive
- outcome [14]: inactive
- outcome [15]: inactive

Compound: CCOP(=S)(OCC)OC(Cl)C(Cl)(Cl)Cl (centres undefined)
- outcome [1]: inactive
- outcome [2]: inactive
- outcome [11]: inactive
- AC50 [4]: 3.97 µM (active)
- outcome [5]: inactive
- outcome [6]: inactive
- outcome [12]: inactive
- outcome [14]: inactive
- AC50 [13]: 0.833 µM (active)

Compound: Cc1nn(-c2cc(NS(C)(=O)=O)c(Cl)cc2Cl)c(=O)n1C(F)F
- outcome [1]: inactive
- outcome [11]: inactive
- outcome [3]: inactive
- outcome [5]: inactive
- outcome [7]: inactive
- outcome [8]: inactive
- outcome [16]: inactive
- outcome [12]: inactive
- outcome [14]: inactive
- outcome [17]: inactive
- AC50 [13]: 4.25 µM (active)

Compound: CCC(CC)Nc1c([N+](=O)[O-])cc(C)c(C)c1[N+](=O)[O-]
- outcome [1]: inactive
- outcome [2]: inactive
- outcome [11]: inactive
- outcome [5]: inactive
- outcome [6]: inactive
- outcome [8]: inactive
- outcome [12]: inactive
- AC50 [13]: 3.47 µM (active)

Compound: CNc1cnn(-c2cccc(C(F)(F)F)c2)c(=O)c1Cl
- outcome [1]: inactive
- outcome [11]: inactive
- outcome [3]: inactive
- AC50 [5]: 38.7 µM (active)
- outcome [7]: inactive
- outcome [8]: inactive
- outcome [9]: inactive
- outcome [12]: inactive
- AC50 [13]: 8.33 µM (active)
- outcome [18]: inactive

Compound: Nc1nc(N)nc(NC2CC2)n1
- outcome [1]: inactive
- outcome [11]: inactive
- outcome [6]: inactive
- outcome [8]: inactive
- outcome [16]: inactive
- outcome [12]: inactive
- outcome [13]: inactive
- outcome [18]: inactive

Compound: CCNc1nc(Cl)nc(NC(C)(C)C#N)n1
- outcome [1]: inactive
- outcome [2]: inactive
- outcome [11]: inactive
- outcome [5]: inactive
- outcome [6]: inactive
- outcome [8]: inactive
- outcome [12]: inactive
- AC50 [13]: 3.62 µM (active)
- outcome [18]: inactive

Compound: CCC(=O)Nc1ccc(Cl)c(Cl)c1
- outcome [1]: inactive
- outcome [2]: inactive
- outcome [11]: inactive
- AC50 [4]: 36 µM (active)
- AC50 [5]: 8.75 µM (active)
- outcome [7]: inactive
- outcome [8]: inactive
- outcome [12]: inactive
- AC50 [10]: 5.72 µM (active)
- AC50 [13]: 7.9 µM (active)
- outcome [18]: inactive
